Bioassay records from PubChem BioAssay.
The list is not random: actives were taken first. Their share in the collection is about 1%.
ugtP null kill = compounds lethal to S. aureus RN4220 ugtP deletion mutant; OD600 growth, 16 h; hit rate 0.54% among 330,000; AID 1259309; growth inhibition, % (concentration not given with the values); in the data active = growth inhibition above about 68%;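 also: plate controls were untreated wells for no effect and antibiotic for full effect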
Sa RN4220 lethal = kills Staphylococcus aureus RN4220; S. aureus RN4220 growth, OD600, 16 h; hit rate 0.33% among 330,000; inhibition, % (concentration not given with the values); in the data active = inhibition above about 85%;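 also: plate controls were untreated cells for no effect and reference antibiotic for full effect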
SSB-PriA inh = blocks PriA binding to SSB C-terminal tail | AlphaScreen SSBct-PriA binding, biotinylated peptide | inhibition, % at 33 µM | hit rate 0.6% among 430,000 | AID 1272365; in the data active = inhibition mostly above about 37%, no sharp cut-off; inactive = mostly below about 20%;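 also: plate controls were negative control peptide for no effect and reference peptide for full effect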
* hit, by the source's call; i = inactive; x = no result shown.

SMILES | ugtP null kill | Sa RN4220 lethal | SSB-PriA inh
Cc1cccc(C(=O)Nc2nc(-c3ccccn3)cs2)c1[N+](=O)[O-] | x | x | 97*
CCn1cc(C(=O)O)c(=O)c2cc(F)c(N3CCN(C(=S)Nc4ccccc4OC)CC3)cc21 | 99* | 99* | -13
COc1ccc(Cn2c(=O)c3ncccc3n(Cc3ccc(C(F)(F)F)cc3)c2=O)cc1 | x | x | -11
CC(C)(C)c1ccc(-c2nnc3sc(-c4ccccn4)nn23)cc1 | 0 | -4 | 46*
C=CCn1c(SCc2c(C)noc2C)nc2sc3c(c2c1=O)CCCCC3 | 88* | 4 | 5
O=C(C(Cl)C(F)(F)F)N1CCCCC1 (stereo not drawn) | x | x | 3
COc1ccc(C=C2NC(=S)NC2=O)cc1 | 1 | -3 | x
OC(COc1ccc2cc(Br)ccc2c1)CN1CCN(c2ccccc2)CC1 (stereo not drawn) | x | x | 3
Oc1ccc(COC2CCCCC2)c2cccnc12 | x | x | 108*
C[C@](O)(CNC(=O)C(=O)Nc1ccon1)c1ccc(-c2ccccc2)cc1 | x | x | -11
Cc1cccnc1NC(=O)CCc1c(C)nn(-c2nc(C)c(C)c(=O)[nH]2)c1C | x | x | -2
COC(=O)c1ccc(C(=O)NC[C@@](O)(c2ccco2)C2CC2)cc1 | x | x | -8
c1ccc(-c2nnc(-c3ccccn3)c(-c3ccccn3)n2)nc1 | 2 | 1 | 13
c1ccc(Oc2nc3ccccc3n3cccc23)cc1 | 68 | -3 | -13
O=S(=O)(c1ccc(Cl)cc1)c1nc(-c2ccco2)oc1N1CCOCC1 | 8 | 4 | -2
O=C(CCCSc1ccc(NC(=O)c2ccc(F)cc2)nn1)NCc1ccccn1 | x | x | -7
Oc1c(Cl)ccc2cccnc12 | x | x | 82*
CCCCNc1c([N+](=O)[O-])cc(C)cc1[N+](=O)[O-] | 3 | 8 | 76*
O=C(Nc1ccc(-c2nc3ccccc3[nH]2)cc1)C1CCCN1S(=O)(=O)c1ccc(Cl)s1 (stereo not drawn) | x | x | -6
COc1cn2c(cc1=O)C(=O)N(CCNC(=O)c1ccc(-c3ccccc3)cc1)CC2 | x | x | -5
CCN1CCN(Cc2ccc(O)c3ncccc23)CC1 | x | x | 123*
COc1ccc(OC)c2sc(N(Cc3ccccn3)C(=O)c3ccc(N4C(=O)CCC4=O)cc3)nc12 | x | x | -8
COC(=O)NCC1CC(=O)N(c2ccc3c(c2)OCO3)C1 (stereo not drawn) | x | x | -1
O=C(NCCc1ccccc1)NCCn1ccnc1-c1ncccn1 | x | x | 96*
Cc1noc(NS(=O)(=O)c2ccc(NC(=O)C3CN(S(=O)(=O)C4CC4)C3)cc2)c1C | x | x | -14
SMILES | ugtP null kill | Sa RN4220 lethal | SSB-PriA inh
COCCCn1c(NS(=O)(=O)c2ccccc2)c(S(=O)(=O)c2ccc(C)cc2)c2nc3ccccc3nc21 | x | x | 72*
CCN(CC)c1ccc(/C=C2\C(=O)c3ccc(C(=O)O)cc3C2=O)cc1 | 2 | 8 | 0
O=C(Nc1ccc(SC(F)F)cc1)c1ccc(Cl)c([N+](=O)[O-])c1 | x | x | 10
O=C(Nc1ccc(F)c(Cl)c1)N1CCCC1 | 9 | 2 | -5
Cc1cccc(OCc2nc(-c3ccccn3)n[nH]2)c1 | -4 | -1 | 90*
CON/C=C(\C=Nc1ccc(F)cc1)c1ncc(C(F)(F)F)cc1Cl | 92* | -3 | x
C[C@H](NCc1nc2c([nH]1)c(=O)n(C)c(=O)n2C)c1ccccc1 | x | x | -18
CC(=O)N1CC(C(=O)NCCc2cccs2)C1 | x | x | 4
CCCCC(=O)Nc1ccc(C(=O)Nc2ccc(OC)cc2[N+](=O)[O-])cc1 | 0 | 2 | 1
COc1ccc(CCNC(=O)NCCc2ccc3c(c2)CCCN3C)cc1 | x | x | 50*
O=C(c1ccc(Cn2ccnc2)cc1)N1CCC(Oc2cccnn2)C1 (stereo not drawn) | x | x | 6
CCC1CCc2c(c3ccccc3[nH]c2=O)O1 (stereo not drawn) | -20 | -11 | 87*
O=[N+]([O-])c1ccc2c(c1Nc1ccccc1)=NC1(CCCCC1)N=2 | -2 | 7 | -17
CCCc1nnc(NC(=O)c2c(O)c3cccc4c3n(c2=O)CC4)s1 | 100* | 101* | 1
N#Cc1nc(-c2ccc(Cl)cc2)oc1N1CCCCCC1 | x | x | 59*
CCOc1ccc(NC(=O)c2ccc([N+](=O)[O-])s2)c([N+](=O)[O-])c1 | x | x | -8
Cc1cc(Cl)ccc1OCC(=O)Nc1cccc(S(=O)(=O)NC2=NCCCCC2)c1 | -9 | -1 | 0
C=CCn1c(=NC(=O)c2ccc(S(=O)(=O)N(CCC#N)CCC#N)cc2)sc2cc(Br)ccc21 | x | x | 2
COc1ccc(-n2nnc(C(=O)OCc3ccccc3Cl)c2C)cc1Cl | x | x | -41
O=C(CCn1ccc(=O)[nH]c1=O)N1CCC(Cc2n[nH]c(=O)n2-c2ccccc2F)CC1 | x | x | -4
Cc1nc(SCC(=O)Nc2ccc(S(N)(=O)=O)cc2)c2cnn(-c3ccccc3)c2n1 | x | x | -18
Cc1cccc(C)c1OC(=O)Cc1ccccc1 | 3 | 0 | -13
O=C(C1=C(Nc2ccccc2)c2ccccc2S(=O)(=O)N1)c1ccccc1 | x | x | 42*
CCN1CCN(C(=O)N(C/C=C/c2ccccc2)S(=O)(=O)c2ccc(C)cc2)CC1 | x | x | -8
O=c1c2ncccc2n(Cc2ccc(Cl)cc2Cl)c(=O)n1Cc1ccc2c(c1)OCO2 | x | x | 3
